Test results reported in the supplement of paper PMC10646978.
± gives the standard deviation.

What was measured:
Conditions in all cases: modulator concentration 10 µM
[1] = system: RAW-Dual (murine macrophage reporter line); experiment: NF-kB reporter (SEAP) activity fold change vs agonist alone; higher = enhanced NF-kB activity
How it was run: (§1)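 Overnight stimulation with a PRR agonist followed pre-incubation for 1 hour at 37 °C with compound at 10 μM final. This was done in RAW-Dual murine macrophage reporter cells seeded at 50 000 per well in 384-well plates. NF-κB (SEAP, QUANTI-Blue absorbance at 620 nm) and IRF (Lucia luciferase, QUANTI-Luc luminescence) were read from the supernatant. Each reporter's fold change relative to the mean agonist-only control on the same plate was averaged over replicate plates.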

[2] = system: RAW-Dual (murine macrophage reporter line); experiment: IRF reporter (Lucia luciferase) activity fold change vs agonist alone; higher = enhanced IRF activity
How it was run: as §1

[3] = system: RAW-Dual (murine macrophage reporter line); experiment: viability score (confluency relative to resting cells, overnight) (fraction); higher = more viable, active = viable (0.7 or more)
How it was run: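 RAW-Dual macrophages in 384-well plates were treated overnight with compound at 10 μM final. IncuCyte imaging recorded confluency, and IncuCyte software built two confluency masks across every imaged well. The viability score expresses confluency relative to resting cells and was judged against a cutoff, which a compound met only if both masks exceeded 70% of resting cells.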

[4] = agonist: CpG ODN 1826 0.5 ug/mL

Compound	NF-kB reporter [1, 4]	NF-kB reporter ([1]; agonist: LPS 0.1 ug/mL)	NF-kB reporter ([1]; agonist: MPLA […])	IRF reporter ([2]; agonist: 3'3'-cGAMP 10 ug/mL)	IRF reporter ([2]; agonist: LPS 0.1 ug/mL)	IRF reporter ([2]; agonist: MPLA […])	viability score [3]
Cc1cccc(CCC(=O)N2CCCC(Oc3ccnc(C)n3)C2)c1 (centres undefined)	1.02 ± 0.09	1.14 ± 0.11	1.06 ± 0.15	0.731 ± 0.057	1.19 ± 0.085	1.16 ± 0.24	0.963 (active)
CC(=NOCCCl)C(C)=NOCCCl	0.946 ± 0.078	1.05 ± 0.13	1.21 ± 0.042	0.909 ± 0.15	1.07 ± 0.045	1.59 ± 0.2	0.585 (inactive)
CCS(=O)(=O)c1ccc(-c2ccc(NC(=O)c3cccc(OC)c3OC)cc2)nn1	0.914 ± 0.059	0.977 ± 0.1	1.01 ± 0.1	1.05 ± 0.053	1.2 ± 0.26	1.36 ± 0.4	0.955 (active)
COc1cccc(O)c1O	1.72 ± 0.1	0.627 ± 0.083	0.321 ± 0.013	0.479 ± 0.022	0.422 ± 0.03	0.0889 ± 0.013	0.935 (active)
COc1ccc(Cl)cc1C(=O)Nc1cc(C(F)(F)F)cc(C(F)(F)F)c1	1.03 ± 0.082	1.01 ± 0.059	0.962 ± 0.086	0.966 ± 0.024	1.54 ± 0.26	1.19 ± 0.23	1.01 (active)
CCCOc1cccc(C(=O)Nc2cccc(S(N)(=O)=O)c2)c1	1.11 ± 0.13	0.97 ± 0.057	0.945 ± 0.058	0.918 ± 0.039	1.39 ± 0.14	1.05 ± 0.27	1 (active)
COc1ccc(OC)c(-c2csc(NC(=O)Cc3ccc(F)cc3)n2)c1	0.902 ± 0.097	0.944 ± 0.069	1.12 ± 0.1	1.1 ± 0.078	1.2 ± 0.18	1.38 ± 0.36	0.998 (active)
COc1ccc(-c2cc(CNC(=O)c3c(F)cccc3F)no2)cc1	0.713 ± 0.041	0.742 ± 0.11	0.744 ± 0.042	0.878 ± 0.081	1.4 ± 0.22	1.72 ± 0.45	0.947 (active)
CCOC(=O)Cc1nnnn1C	0.888 ± 0.27	1.02 ± 0.11	1.01 ± 0.14	1 ± 0.026	1.14 ± 0.15	1.17 ± 0.13	1 (active)
Cc1ncc(CC(=O)N2CCC(c3ccccc3F)S(=O)(=O)CC2)s1 (centres undefined)	0.93 ± 0.041	0.961 ± 0.1	0.959 ± 0.053	0.983 ± 0.074	0.985 ± 0.14	0.998 ± 0.27	1.01 (active)
NC(=NOC(=O)C(c1ccccc1)C1CCCC1)c1ccccn1 (centres undefined)	0.796 ± 0.062	0.857 ± 0.055	1.06 ± 0.1	0.613 ± 0.042	1.38 ± 0.083	1.62 ± 0.15	0.982 (active)
N#C[C@@H]1CCCN1C(=O)CNC12CC3CC(CC(O)(C3)C1)C2	0.79 ± 0.14	0.851 ± 0.15	0.862 ± 0.048	0.863 ± 0.06	1.05 ± 0.18	1.11 ± 0.21	0.993 (active)
OC(Cn1cncn1)(Cn1cncn1)c1ccc(F)cc1F	0.875 ± 0.072	0.967 ± 0.066	1.05 ± 0.091	1.02 ± 0.052	1.46 ± 0.096	1.62 ± 0.18	0.988 (active)
CC1(C)CC(=O)C2=C(C1)OC(N)=C(C#N)C2C1CC=CCC1 (centres undefined)	1.02 ± 0.061	1.08 ± 0.099	1.11 ± 0.068	1.23 ± 0.041	1.29 ± 0.18	1.14 ± 0.12	0.9 (active)
Cc1cc(CCC(=O)N(C)C2CN(c3ccc4nnc(C)n4n3)C2)ccc1F	1.11 ± 0.058	1.1 ± 0.091	0.918 ± 0.046	1.19 ± 0.073	1.12 ± 0.095	1.11 ± 0.16	0.979 (active)
CCCc1nc(C(C)(C)O)c(C(=O)OCc2oc(=O)oc2C)n1Cc1ccc(-c2ccccc2-c2nnn[nH]2)cc1 [Prestw-1190]	1.09 ± 0.18	1.15 ± 0.2	1 ± 0.15	0.916 ± 0.036	0.987 ± 0.094	1.14 ± 0.15	1 (active)
N#C[C@@H]1C[C@@H]2C[C@@H]2N1C(=O)[C@@H](N)C12CC3CC(CC(O)(C3)C1)C2.O	1.06 ± 0.083	0.968 ± 0.15	0.955 ± 0.024	0.956 ± 0.066	0.921 ± 0.068	0.871 ± 0.074	0.999 (active)
Cl.Nc1c(Br)cc(Br)cc1CNC1CCC(O)CC1 (centres undefined)	0.911 ± 0.074	0.95 ± 0.1	1.04 ± 0.03	0.908 ± 0.065	0.94 ± 0.096	0.999 ± 0.079	0.998 (active)
Oc1ccc(O)cc1	1.33 ± 0.2	0.586 ± 0.41	0.377 ± 0.093	0.459 ± 0.018	0.58 ± 0.41	0.211 ± 0.13	0.909 (active)
Cc1cccc(Cn2cc(C=C3SC(=S)NC3=O)c3ccccc32)c1	0.681 ± 0.067	0.893 ± 0.043	1 ± 0.088	0.844 ± 0.045	0.955 ± 0.1	1.09 ± 0.17	1.02 (active)
O=C(NCC(O)Cc1ccccc1)Nc1ccc(F)cc1 (centres undefined)	0.893 ± 0.096	0.969 ± 0.077	1.08 ± 0.064	1.04 ± 0.048	1.28 ± 0.3	1.36 ± 0.37	0.971 (active)
COC(=O)C1=CN(C2CC2)C=C(C(=O)OC)C1c1ccccc1OC	0.917 ± 0.074	1.05 ± 0.058	0.97 ± 0.061	0.934 ± 0.074	1.22 ± 0.17	1 ± 0.097	1.01 (active)
COC(=O)C(NC(=O)C(C)(C)C)C12CC3CC(CC(C3)C1)C2 (centres undefined)	0.96 ± 0.075	0.892 ± 0.067	0.934 ± 0.094	1.06 ± 0.058	1.38 ± 0.23	1.49 ± 0.3	1.02 (active)
CC(=O)NC(c1ccccc1)c1c(OC(=O)COc2ccccc2)ccc2ccccc12 (centres undefined)	0.73 ± 0.062	0.878 ± 0.049	0.714 ± 0.044	1.24 ± 0.062	0.987 ± 0.08	0.948 ± 0.12	1.01 (active)
Oc1ccc(CN2CCOCC2)cc1	1.05 ± 0.17	1.08 ± 0.094	0.971 ± 0.09	0.939 ± 0.06	1.24 ± 0.14	1.25 ± 0.13	0.995 (active)
CCOc1ccc(S(=O)(=O)NC(C)(C)C)cc1C	0.972 ± 0.081	0.852 ± 0.072	1.13 ± 0.12	0.971 ± 0.044	1.38 ± 0.082	1.53 ± 0.14	0.868 (active)
Cl.OC(CCN1CCCC1)(c1ccccc1)C1CCCCC1 (centres undefined)	0.822 ± 0.28	1.13 ± 0.061	1.12 ± 0.088	0.625 ± 0.025	1.07 ± 0.14	1.18 ± 0.26	0.976 (active)
